Hits are enriched below; roughly 3.2% of the tested compounds scored in any of these assays.
HEK293 tox: cytotoxic in the GLP-1 receptor inverse agonist counter-screen | Potency, µM (highest dose often 38.3 µM), without a hit: at the top dose activity change, negative = inhibition, hits mostly inhibitors | HEK293 cAMP-luciferase reporter cells, luminescence, 24 h | 410,000 tested, 0.13% active;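 also: loss of luciferase light is scored as toxicity; % is scaled to controls: 0 for no effect and ±100 for the full control effect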
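Luminescence readout: signal drop marks cytotoxicity. Plated cells grew 12 h at 37 °C, 5% CO2, received 23 nL compound for 24 h, then got luciferase reagent, read after 12 min at RT.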
ClpP mod: qHTS Assay for Activators of ClpP. ATP-dependent Clp protease proteolytic subunit (Bacillus subtilis (strain 168)), P80244. purified B. subtilis ClpP, FRET peptide cleavage, 20 min. Potency, µM (highest dose often 57.5 µM), for inactives: top-dose activity change, negative = active. 340,000 tested, 1.9% active. AID 651965, 2013; active = well fitted falling curve with a large enough effect; inconclusive = small, poorly fitted or top-dose-only effect; inactive = no such curve, though single readings can be large or run the other way; also: the source files actives as falling curves though it sought activators and does not explain the sign; nearly all actives have a fitted effect of over 65% in size
Target sequence (P80244 whole entry, looked up): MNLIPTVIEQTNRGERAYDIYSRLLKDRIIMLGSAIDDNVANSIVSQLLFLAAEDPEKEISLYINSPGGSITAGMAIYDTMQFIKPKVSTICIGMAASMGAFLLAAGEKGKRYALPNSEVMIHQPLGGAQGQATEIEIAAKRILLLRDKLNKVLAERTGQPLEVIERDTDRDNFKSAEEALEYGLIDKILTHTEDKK
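ClpP 10 microg/mL final, pH 8 Tris/KCl buffer with BSA, glycerol, Tween-20; compound pinned in; FRET-FV substrate; RT 20 min; Ex320/Em430; ΔFRET vs ADEP 5.8 microM, DMSO, no enzyme.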
GLP-1R agonist: activates the human GLP-1 receptor; AID 624172; 380,000 tested, 0.007% active; Potency, µM (doses to about 45.6 µM), for the others: at the highest dose activation, actives largely listed as activators; P43220; HEK293 GLP-1R CRE-luciferase, luminescence, 4-6 h; cells express a hypersensitive GLP-1R form; also: % of control where 0% means no effect
Target sequence (P43220 whole entry, looked up): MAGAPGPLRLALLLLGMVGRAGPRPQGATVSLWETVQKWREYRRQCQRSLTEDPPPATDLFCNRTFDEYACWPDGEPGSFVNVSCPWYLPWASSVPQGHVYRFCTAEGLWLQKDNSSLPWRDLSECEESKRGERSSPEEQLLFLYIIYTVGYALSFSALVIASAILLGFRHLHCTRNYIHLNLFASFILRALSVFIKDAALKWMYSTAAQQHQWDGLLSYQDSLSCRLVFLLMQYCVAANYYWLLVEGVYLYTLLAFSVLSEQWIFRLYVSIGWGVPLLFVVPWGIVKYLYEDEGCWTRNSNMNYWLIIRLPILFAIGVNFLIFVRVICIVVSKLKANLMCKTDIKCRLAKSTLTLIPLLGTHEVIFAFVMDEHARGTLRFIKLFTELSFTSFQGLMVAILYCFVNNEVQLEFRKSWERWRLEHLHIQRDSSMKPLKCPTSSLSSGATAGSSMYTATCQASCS
GLP-1R inv ag: GLP-1 receptor (human) inverse agonism; P43220; AID 624417; Potency, µM (series often up to 38.3 µM), for inactives: top-dose activity change, negative = inhibition, actives largely listed as inhibitors; HEK293 GLP-1R CRE-luciferase, luminescence, 24 h; GLP-1R form is constitutively active; 410,000 tested, 1.6% active; also: % is scaled to controls: 0 for no effect and ±100 for the full control effect; nearly all actives have a fitted effect of over 55% in size
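Constitutively active GLP-1R drives a cAMP-responsive luciferase in stably transfected HEK293 cells; test compounds are added after overnight (12 h) attachment and left 24 hr, and signal loss in luminescence marks inhibition.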
Active calls of the source: *; i = inactive; u = inconclusive; x = no result given; ! = not confirmed by another sample; [ ] = dose if it differs, or a comment. Unless noted, calls follow the shape of the dose curve; as a rule, active = well fitted curve in the direction sought with a large enough effect; inconclusive = small, poorly fitted or top-dose-only effect, or another doubt; inactive = no such curve, though single readings can be large; an effect the other way counts as inactive or inconclusive. Potency is read from the fitted curve at half-maximal effect.

SMILES | HEK293 tox | ClpP mod | GLP-1R agonist | GLP-1R inv ag
CC(=NNC(=S)N1CCCCC1)c1cccc(C)n1 | u | 25µM* | 0% | u
Cc1ccc(C(=O)O/N=C(\N)c2ccccc2)c(Cl)c1 | 2% | 1% | -10% | u
O=C1[C@H]2[C@@H](c3ccc(Cl)cc3)N3C(=O)N(c4cccc(Cl)c4)C(=O)[C@@]3(Cc3ccc(Cl)cc3)[C@H]2C(=O)N1C1CCCCC1 | -16% | -2% | -6% | 4µM*
CCCC(CCC)C(=O)Nc1ccc2c(c1)N(C(=O)CN1CCN(C)CC1)c1ccccc1CC2 | u | x | 6% | 7.9µM*
CCC(CC)C(=O)Nc1c(C(=O)N2CCN(c3ccccc3F)CC2)oc2ccccc12 | 2% | -12% | x | u
CCC1(C)Cc2ccccc2C(Nc2c(C)n(C)n(-c3ccccc3)c2=O)=N1 (centres undefined) | -7% | 14µM* | -9% | 2%
c1ccc(-c2csc3ncnc(NCc4ccccn4)c23)cc1 | -6% | 0% | -2% | -6%
O=[N+]([O-])c1cc(S(=O)(=O)N2CCCC2)ccc1N/N=C1/CCCc2ccccc21 | -10% | 16µM* | -5% | 11%
CCN(CC)C(=O)CSc1nnc(-c2cc(-c3ccc(Cl)cc3)nc3ccccc23)o1 | 0% | -2% | 3% | -7%
COC(=O)c1[nH]c2ccc(C)cc2c1NC(=O)CN1CCN(c2ccccc2)CC1 | u | 22µM* | 0% | 10µM*
CC1(C(=O)Nc2ccc3c(c2)OCCO3)CN(S(C)(=O)=O)CC(=O)N1Cc1cccc(C(F)(F)F)c1 (centres undefined) | -6% | 2% | x | 13%
Cc1cc(OCC(=O)Nc2cccc(S(=O)(=O)NC3=NCCCCC3)c2)ccc1Cl | 8% | -1% | 1% | u
CCOC(=O)/C(=N\Nc1cc(Cl)ccc1Cl)N1CC(C)OC(C)C1 (centres undefined) | 6% | -1% | 3% | 1%
CC(=O)Nc1ccc(-c2csc(NC(=O)Cc3cccc(F)c3)n2)cc1 | 8% | x | 11% | 11µM*
Cc1ccc2[nH]c(=O)c(CN(CCc3ccccc3)Cc3nnnn3CC3CCCO3)cc2c1 (centres undefined) | -29% | -4% | 11% | 24%
Cc1c(C)c2cc3c(c(C)c2oc1=O)OCN(CCc1ccc(F)cc1)C3 | 47% | 4% | x | -6%
O=C1C(Nc2ccccc2)=C/C(=N/S(=O)(=O)c2cccs2)c2ccccc21 | 4.5µM* | 11µM* | -37% | i
CCC1CN(C(=O)N2CCC(C(=O)N3CCN(c4ccccc4)CC3)CC2)c2ccccc2O1 (centres undefined) | -5% | 1% | x | -28%
O=C(Oc1c(Cl)cc(Cl)c2cccnc12)c1cccc([N+](=O)[O-])c1 | u | 2% | 2% | 13µM*
Fc1cccc2sc(Nc3nnc(-c4ccco4)o3)nc12 | -12% | 25µM* | -28% | u
COc1cc(NC(=O)CN2C(=O)C(c3ccc(C)cc3)=NC23CCCCCC3)cc(OC)c1 | -1% | -6% | x | 5%
O=c1c2ccccc2nc2n1CCCN2 | -2% | x | 4% | 31%
CN(C)CCCn1c(N)c(C#N)c2nc3ccccc3nc21 | 189% | x | 5% | 4%
CCOc1ccccc1C(=O)Nc1c(NC)c2ccccc2oc1=O | -7% | -1% | x | -5%
CCOc1ccccc1C(=O)N(Cc1cccs1)c1ccc(Cl)cc1 | -4% | 1% | x | 13µM*
SMILES | HEK293 tox | ClpP mod | GLP-1R agonist | GLP-1R inv ag
O=C(COC(=O)c1cccc2ccccc12)Nc1cccnc1Cl | -8% | 16µM* | 20% | -5%
COc1cc(C(O)c2nc(/C=C/c3ccccc3)cs2)ccc1F (centres undefined) | 0% | -13% | 4% | u
Cc1nn(C)cc1C(C)NC(=O)c1cc(COc2cccc3cnccc23)on1 (centres undefined) | 0% | 16µM* | 4% | 28%
Cc1cc(Cl)ccc1NNC(=O)CCc1ccccc1 | 9% | 1% | -2% | 4.5µM*
CCSc1nc2ccccc2n1Cc1cccc([N+](=O)[O-])c1 | 3% | -1% | 20% | 11µM*
CSc1nc2cc(Oc3cccc(Cl)c3Cl)c(Cl)cc2[nH]1 | -2% | -1% | 5% | 11µM*
COc1ccc(C(CNC(=O)c2cccc(S(=O)(=O)N3CCOCC3)c2)N2CCOCC2)cc1 (centres undefined) | -9% | 1% | 0% | 1%
CNC(=S)N/N=C(\C)c1ccc2c(c1)OCCO2 | u | -1% | 11% | u
CCCNCC(=O)Nc1cccc(S(=O)(=O)NC2=NCCCCC2)c1 | -6% | -3% | -1% | 16%
Cc1ccc(NC(=O)CN(C)C(=O)c2cc(-c3cccs3)nn2-c2ccccc2)cc1 | 6% | -2% | 4% | 7.9µM*
O=C(O)CCCNc1ccc(S(=O)(=O)Nc2ccccc2C(=O)O)cc1C(=O)O | -8% | 16µM* | -1% | 2%
COC(=O)C1CCCCN1C(=O)c1ccc2oc(Cc3ccccc3)nc2c1 (centres undefined) | 4% | 28µM* | 4% | u
CCOCCCNC(=O)C(c1ccccc1)N1Cc2ccccc2C1=O (centres undefined) | -4% | -1% | x | -13%
Fc1ccc2[nH]c3c(N4CCc5ccccc5C4)ncnc3c2c1 | u | x | 13% | u
Nc1ccccc1C(=O)NC(=O)Nc1ccc(Oc2ncc(Br)cn2)c(Cl)c1 | u | 22µM* | 20% | -45%
Cc1ccc2oc(-c3ccco3)nc2c1 | 9% | 11µM*! | 1% | 3%
Cc1cc(C)c(OCC(O)CN2CCN(c3ccccn3)CC2)c(C)c1 (centres undefined) | -16% | -1% | 0% | u
CCc1ccc(C2NC(=O)c3[nH]nc(-c4cccc(OC)c4)c32)cc1 (centres undefined) | -14% | -2% | 0% | 11%
COc1ccc(/C=N/n2c(N)c(S(=O)(=O)c3cccs3)c3nc4ccccc4nc32)cc1OC | 7% | 13µM* | -4% | u
C/C(=N\NC(=O)c1ccc(O)cc1)c1ccc(NC(=O)Cc2ccccc2)cc1 | u | -2% | 3% | u
O=C(c1cc2c(s1)CCCC2)N1CCN(S(=O)(=O)c2ccccc2C(F)(F)F)CC1 | -9% | 1% | 7% | 10µM*
CCOCCCNC(=O)/C(C#N)=C/c1ccc(Cl)c([N+](=O)[O-])c1 | u | x | -8% | 11µM*
CCOc1ccc(OCC(=O)Nc2ccc(S(=O)(=O)Nc3cc(C)on3)cc2)cc1 | -9% | 0% | x | -7%
CCOC(=O)c1ccc(NC(=O)Nc2cc3c(cc2N2CCCC2)n(C)c(=O)n3C)cc1 | -18% | -1% | 0% | u
Cc1cc(/C=N/NC(N)=S)c(C)n1-c1ccc(Br)cc1 | u | 1% | -1% | u
